Consider 6 sequences from the supplement of paper PMC6555819.

Holding throughout (test): PBM binding z-score (relative to random genomic background probes); higher = stronger binding; sequences stand for … in GC…GCGATTGACAGCGTAGAATGAAGG
Test [1] deals with FXR:RXRa (NR concentration 270 nM, RXRa partner concentration 90 nM). The procedure, abridged:
(§1)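 Antibodies against each partner of ligand-free nuclear receptor dimers (one per run) detected binding on custom Agilent 4×180K protein-binding microarrays after 1 h incubation. The double-stranded probes had 34-nt variable regions carrying direct-repeat seeds, single-nucleotide variants, half-site ablations and random human genomic background sequences. Binding z-scores, from regression-normalized fluorescence, use the random background probes as reference.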

The test system of test [2] is LXRa:RXRa (NR concentration 270 nM, RXRa partner concentration 90 nM). The gist of the method: as §1
The subject of test [3] is LXRa homodimer (NR concentration 270 nM). The gist of the method:
as §1

The subject of test [4] is LXRb:RXRa (NR concentration 270 nM, RXRa partner concentration 90 nM). The procedure, abridged:
as §1

The subject of test [5] is LXRb homodimer (NR concentration 270 nM). The procedure, abridged:
as §1

For test [6], the system named is PPARa:RXRa (NR concentration 270 nM, RXRa partner concentration 90 nM). The procedure, abridged:
as §1

Test [7] deals with PPARg:RXRa (NR concentration 180 nM, RXRa partner concentration 90 nM). The procedure, abridged: as §1
Test [8] concerns PPARg:RXRa 270nM:90nM, anti-RXR (NR concentration 270 nM, RXRa partner concentration 90 nM). The procedure, abridged: as §1
In test [9] the test system is PPARg:RXRa 30nM:10nM, anti-RXR (NR concentration 30 nM, RXRa partner concentration 10 nM). The procedure, abridged:
as §1

In test [10] the test system is PPARg:RXRa 90nM:30nM, anti-RXR (NR concentration 90 nM, RXRa partner concentration 30 nM). The procedure, abridged: as §1
Test [11] concerns PPARg:RXRa DBDmut IVT, anti-RXR (DBD mutation: RXRa K156A/R161A, NR concentration 270 nM, RXRa partner concentration 90 nM). The gist of the method: as §1
For test [12], the system named is PPARg:RXRa IVT, anti-PPARg (NR concentration 270 nM, RXRa partner concentration 90 nM). The procedure, abridged: as §1
In test [13] the test system is PPARg DBDmut:RXRa IVT, anti-PPARg (DBD mutation: PPARg1 K132A/R137A, NR concentration 270 nM, RXRa partner concentration 90 nM). The gist of the method: as §1
Test [14] has as its system PPARg DBDmut IVT, anti-PPARg (DBD mutation: PPARg1 K132A/R137A, NR concentration 270 nM). The procedure, abridged:
as §1

Test [15] relates to PPARg homodimer (NR concentration 180 nM). The gist of the method:
as §1

Test [16] concerns PXR:RXRa (NR concentration 270 nM, RXRa partner concentration 90 nM). The procedure, abridged: as §1
Test [17] relates to PXR homodimer (NR concentration 270 nM). The procedure, abridged: as §1
Test [18] deals with RARa:RXR (NR concentration 270 nM, RXRa partner concentration 90 nM). The procedure, abridged:
as §1

In test [19] the test system is RARa homodimer (NR concentration 270 nM). The procedure, abridged:
as §1

The subject of test [20] is RARb:RXRa (NR concentration 270 nM, RXRa partner concentration 90 nM). The procedure, abridged: as §1

Regarding TCTAGTTGGTAACGGAGGTCACACACGACGGGTA, the PBM binding z-score in test [1] amounted to 2.77; in [2], 3.39; in test [3], 3.31; in test [4] it was 3.27; in test [5], 0.826; in test [6] it was 3.7. For the same sequence, the PBM binding z-score is 2.37 in test [7]; 3.33 in test [8]; 3.38 in test [9]; 3.55 in test [10]; 1.63 in test [11]; 2.76 in test [12]. Moreover, the PBM binding z-score in test [13] was 0.969; in [14], 0.885; in test [15] it was 2.11; in [16], 3.99; in test [17], 1.46; in test [18] it was 4.04. Further, the PBM binding z-score in test [19] turned out to be 1.83; in test [20], 3.27.
With CCAGACAGTTGAAAGGTAACTCAGTCTGGTACGC, the PBM binding z-score was 0.192 in test [1]; 0.408 in [2]; -0.24 in [3]; 0.365 in test [4]; -0.0531 in test [5]; 1.47 in test [6]. For the same sequence, the PBM binding z-score in test [7] was found to be 0.992; in [8] it was 1.75; in test [9] it was 0.231; in test [10], 0.964; in test [11] it was 0.0148; in [12], 0.0044. Besides, the PBM binding z-score was -0.176 in test [13]; -0.589 in test [14]; 0.762 in [15]; 0.219 in test [16]; 0.144 in test [17]; 0.485 in [18]. In addition, the PBM binding z-score is 0.568 in test [19] and 0.56 in test [20].
For ATCTCTAGGTAACAATTTCAGTGAAAGAGAGGAC, the PBM binding z-score in test [1] turned out to be 0.775; in test [2], 0.589; in test [3] it was 0.266; in test [4], 0.374; in test [5], 1.34; in test [6], 0.437. In addition, the PBM binding z-score in test [7] is 0.734; in test [8], 0.62; in [9], 0.676; in test [10] it was 0.649; in [11], 3.38; in test [12], 2.8. Moreover, the PBM binding z-score in [13] was determined as 1.3; in test [14] it was 1.6; in [15], 0.669; in [16], 0.204; in test [17], 0.98; in test [18], 0.221. Further, the PBM binding z-score in test [19] was found to be 1.81; in test [20], 0.518.
For the sequence CCTCGGAGGACAGAAGGTGAGAGCTGTCCGCTTT, the PBM binding z-score in test [1] was 0.177; in test [2], 0.159; in test [3], -0.939; in test [4] it was -0.679; in test [5] it was -0.923; in [6], -0.0914. Also, the PBM binding z-score was -0.442 in test [7]; -0.325 in test [8]; -0.929 in test [9]; -0.465 in test [10]; -0.327 in [11]; 0.0317 in test [12]. Besides, the PBM binding z-score in [13] is -1.56; in test [14], -1.59; in [15] it was 0.19; in test [16], -0.301; in test [17] it was -0.684; in [18], 0.317. Also, the PBM binding z-score was -0.413 in test [19] and 1.09 in test [20].
For TCTATTAGTTGATTAGGACAACCGAAACAGCGGA, the PBM binding z-score in [1] came out at 0.957; in test [2], 0.808; in test [3] it was 0.615; in test [4], 0.807; in test [5], 1.17; in [6], 0.875. Moreover, the PBM binding z-score in test [7] amounted to 0.378; in test [8], 2.18; in [9], 4.26; in [10], 3.32; in test [11], 2.5; in test [12], 0.979. In addition, the PBM binding z-score stood at 0.853 in test [13]; 1.57 in [14]; 1.65 in test [15]; 0.749 in test [16]; 0.881 in [17]; 0.862 in test [18]. The PBM binding z-score in test [19] was 2.34; in test [20], 0.68.
Regarding CGAGCTAGGTCATTGACAGGACAGTGAATAGTAA, the PBM binding z-score in [1] is 5.01; in [2], 3.11; in test [3] it was 0.348; in test [4] it was 2; in test [5] it was -0.314; in test [6], 3.33. Also, the PBM binding z-score turned out to be 2.12 in test [7]; 2.15 in test [8]; 0.406 in [9]; 1.34 in test [10]; 3.51 in test [11]; 2.78 in test [12]. The PBM binding z-score in test [13] is 0.0808; in test [14] it was -0.146; in test [15] it was 0.918; in test [16], 1.54; in test [17], 0.31; in test [18], 2.18. Further, the PBM binding z-score was -0.128 in test [19] and 3.66 in test [20].
